# Bioassay records as filed in PubChem.
# The full list was thinned out, with hits kept by preference.
# LmPK inh: LmPK (Leishmania mexicana) enzyme inhibition | Q27686 | purified LmPK, Kinase-Glo ATP luminescence, 1 h | Potency, µM (highest dose often 57.5 µM), without a hit: top-dose activity change, negative = inhibition, actives largely listed as inhibitors | actives 0.37% (n = 290,000) | AID 1721; note: potency is the fitted concentration of half-maximal effect; % is set by controls: 0 for no effect and ±100 for the full control effect
#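 Screened at intermediate enzyme activity to detect both inhibitors and activators: LmPK at 0.1 nM, with a 0.5 nM enzyme column as activation reference. PEP 0.5 mM, ADP 0.1 mM; ATP detected by luminescence after 1 h.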
# Shiga toxin inh: Shiga toxin inhibition; AID 2315; actives 9.2% (n = 290,000); Vero cells, Shiga toxin protein synthesis inhibition reporter; inhibition, % at 38.7 µM; in the data active = inhibition mostly above about 28%, no sharp cut-off; inactive = mostly below about 43%; note: 0% is about no effect
# Giardia FBPA inh: inhibitors of Giardia lamblia fructose-1,6-bisphosphate aldolase | A8B2U2 | purified Giardia FBPA | Potency, µM (doses to about 59.6 µM), inactives show at the top dose activity, negative = inhibition, most hits filed as inhibitors | actives 0.71% (n = 290,000) | AID 2451; note: potency is the fitted concentration of half-maximal effect; % is set by controls: 0 for no effect and ±100 for the full control effect; nearly all actives have a fitted effect of over 55% in size
# Target sequence (A8B2U2 whole entry, looked up): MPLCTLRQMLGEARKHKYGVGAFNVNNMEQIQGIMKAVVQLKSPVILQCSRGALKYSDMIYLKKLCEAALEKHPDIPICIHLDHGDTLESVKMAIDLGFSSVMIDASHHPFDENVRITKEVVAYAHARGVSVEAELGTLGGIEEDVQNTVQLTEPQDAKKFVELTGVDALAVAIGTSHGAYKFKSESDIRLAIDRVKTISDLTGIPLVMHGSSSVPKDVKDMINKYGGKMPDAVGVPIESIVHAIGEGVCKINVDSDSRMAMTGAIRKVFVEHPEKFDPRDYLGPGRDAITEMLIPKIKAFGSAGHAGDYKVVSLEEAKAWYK
#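 40 nM FBPA preincubated 10 min at RT with compound (up to 57.5 uM final), then substrate plus GAPDH/TPI/NAD/arsenate coupling and diaphorase/resazurin added. Fluorescence read after 20 min at RT, 525/598 nm.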
# Sm TGR inh: S. mansoni TGR enzyme inhibition | purified TGR, DTNB reduction, TNB absorbance 405 nm | actives 3% (n = 360,000) | Q962Y6 | Potency, µM (highest dose often 114 µM), for the others: at the top dose activity change, negative = inhibition, hits mostly inhibitors; note: potency is the fitted concentration of half-maximal effect; % is set by controls: 0 for no effect and ±100 for the full control effect; nearly all actives have a fitted effect of over 60% in size
#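 Kinetic colorimetric format: TGR-catalysed, NADPH-driven DTNB reduction monitored via TNB absorbance. Enzyme dispensed at 20 nM; compound exposure 15 min at room temperature before reaction start.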
# Tb PYK inh: T. brucei pyruvate kinase inhibition. TbPYK enzyme, Kinase-Glo Plus ATP luminescence, 45 min. Q57TT1. Potency, µM (titrated, usually from 76.8 µM), without a hit: at the top dose activity, negative = inhibition, hits mostly inhibitors. actives 0.12% (n = 410,000); note: potency is the fitted concentration of half-maximal effect; % is set by controls: 0 for no effect and ±100 for the full control effect; nearly all actives have a fitted effect of over 50% in size
#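 ADP (130 uM final) triggers the TbPYK reaction after compound addition; incubation is 45 min at room temperature. Kinase-Glo Plus is then added and luminescence imaged. Normalized data are fitted to concentration-effect curves.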
# CHX counter: affects cycloheximide protein synthesis inhibition readout, counter-screen; actives 12% (n = 300,000); max response, %; cell reporter, cycloheximide protein synthesis inhibition counterscreen; in the data active = max response mostly above about 13%, no sharp cut-off; inactive = mostly below about 14%; note: read at 38.3 µM for the half of the compounds with a filed dose; 0% is about no effect
# * hit, by the source's call; ? = inconclusive; / = no result shown; [ ] = dose if it differs, or a comment. Unless noted, calls come from the whole dose curve; as a rule, active = well fitted curve in the direction sought with a large enough effect; inconclusive = small, poorly fitted or top-dose-only effect, or another doubt; inactive = no such curve, though single readings can be large; an effect the other way counts as inactive or inconclusive.
SMILES,LmPK inh,Shiga toxin inh,Giardia FBPA inh,Sm TGR inh,Tb PYK inh,CHX counter
COc1ccc(NC(=O)c2noc3c2CCCCC3)cc1,5%,83*,0%,13%,-1%,42*
CC(=O)c1cccc(NC(=O)N2CCCC2C(=O)Nc2ccc3c(c2)OCCO3)c1 (stereo not drawn),-9%,87*,-10%,8%,-1%,14*
COc1cccc(C2=Nn3c(nnc3-c3ccc(OC)cc3OC)SC2)c1,/,3,-7%,/,/,-4
CC(C)(C)n1nnnc1C(c1ccccc1)N1CCN(c2ccccn2)CC1 (stereo not drawn),/,/,/,/,2%,/
CCOC(=O)N1C(=O)[C@@](c2ccc(Cl)cc2)(C(C)C)N1C(=O)OCC,0%,6,-8%,11µM*,5%,-1
COc1ccc(CN(C)C(=O)CCl)cc1,7%,-10,-9%,22µM*,6%,13
Cc1c(C(=O)NC2CCOC2)oc2c(F)cccc12 (stereo not drawn),-6%,114*,-4%,3%,8%,71*
CN1CCN(C(=O)C2=C[C@@H](c3ccc(C(F)(F)F)cc3)C[C@@H](OCc3ccc(CO)cc3)O2)CC1,1%,-3,1%,?,-2%,-1
CC(C)(C)n1cnc2cc(NC(=O)c3ccco3)ccc21,1%,62*,9%,-12%,-14%,25*
Cc1ccc2c(c1)=NC(=O)/C(=C/c1c(O)[nH]c(=O)[nH]c1=O)C=2,1%,-3,-13%,?,?,-1
CN1C/C(=C/c2cccnc2)C(=O)/C(=C/c2cccnc2)C1,0%,1,0%,?,-1%,25*
CC(C)(C)C(=O)Nc1ccc(C(=O)NNC(=O)Cc2ccccc2)cc1,3%,12,-13%,1%,-4%,15*
CCC(=O)Nc1c(C)ccc2nsnc12,14%,-9,6%,9%[11.4 µM],-5%,-2
O=C(COC(=O)/C=C/c1cccc(C(F)(F)F)c1)NCc1ccco1,/,/,/,-19%,-9%,/
O=C(O)c1cc(N/N=C/C=C/c2ccccc2[N+](=O)[O-])ccc1Cl,1%,68*,3%,-20%,6%,42*
CCOc1cccc(C(=O)NCc2ccccc2)c1,-2%,13,9%,/,9%,7
O=C(Nc1nnc(S(=O)(=O)N2CCCC2)s1)c1ccc(F)cc1,/,/,/,4%,0%,/
COc1cc(C2NC(=O)NC(O)(C(F)(F)F)C2C(=O)c2cccs2)ccc1O (stereo not drawn),1%,87*,3%,?,-4%,34*
CCOC(=O)c1ccc(NC(=O)c2c(NCc3cccc(OC)c3OC)sc3c2CCC3)cc1,/,/,/,4%,?,/
O=C(NC(CSC(=O)c1ccccc1)C(=O)O)OCc1ccccc1 (stereo not drawn),/,/,/,/,1%,/
O=C(N/N=C/c1c(O)n(-c2ccccc2)c(=O)[nH]c1=O)c1ccncc1,-5%,19,0%,40µM*,3%,8
COC(=O)C(C)NC(=O)c1ccc(C(C)(C)C)cc1 (stereo not drawn),-5%,77*,-5%,-11%,-10%,31*
O=c1cccc2n1Cc1cc3ccccc3nc1-2,-29%,38*,0%,-4%,-6%,39*
CCN(/C=N/c1sc2c(c1C#N)CCCCC2)CC,-6%,67*,1%,-7%,-2%,52*
CCc1nc(Cl)c(C#N)c2c1CCCC2,-1%,-14,8%,-3%,0%,-9
SMILES,LmPK inh,Shiga toxin inh,Giardia FBPA inh,Sm TGR inh,Tb PYK inh,CHX counter
Cc1ccc(OCC(=O)Sc2ccc(C)cc2)cc1,-1%,-7,5%,18µM*,2%,-4
CSc1ccc(CN2CCN(C(=O)CC(C)C)CC2)cc1,-4%,/,?,1%,3%,7
C=C1SC(=Nc2c(C)cc(C)cc2C)N(C(=O)c2sc3ccccc3c2Cl)C12CCCCC2,8%,-3,4%,-1%,-4%,-3
Nc1ccc2oc(-c3ccccc3Cl)nc2c1,?,36*,-6%,-10%,-17%,21*
Cc1ccccc1OCCCC(=O)Nc1nccs1,-4%,-8,7%,8%,-3%,-1
COc1ccc(OC)c(Cc2nnc(CCC(=O)NC3CCCCC3)o2)c1,-1%,29*,3%,2%,4%,25*
CCc1ccc(NC(=O)C2CCCN(c3nn4cc(-c5ccc(OC)cc5)nc4s3)C2)cc1 (stereo not drawn),/,/,/,3%,-6%[15.4 µM],/
Cc1ccccc1-n1c(O)c(/C=N/Nc2nc3c(c(=O)n(C)c(=O)n3C)n2C)c(=O)[nH]c1=S,-3%,-3,2%,-6%,-25%,-2
Cc1cccc(N(C(=O)Nc2ccccc2)C2=NCC(C)S2)c1 (stereo not drawn),2%,66*,-1%,1%,-2%,30*
COC(=O)N/N=C/c1cn(CCOc2ccccc2)c2ccccc12,1%,78*,-6%,15%,1%,46*
O=C(Nc1ccc2c(c1)C(=O)N(C1CCCCC1)C2=O)C1CCCO1 (stereo not drawn),6%,17,-1%,-3%,0%,9.6*
CCOC(=O)c1c(NC(=O)CSc2cn(CCNC(=O)c3ccc(OC)c(OC)c3)c3ccccc23)sc2c1CCCC2,/,/,/,10%,0%,/
Cc1ccc(C(=O)c2ccc(O)cc2)cc1C,0%,52,1%,3%,2%,18*
Cc1sc(NC(=O)c2ccco2)c(C(c2cccnc2)N2CCCC2)c1C (stereo not drawn),-2%,15,0%,?,-13%,18
COc1ccccc1CNC(=O)c1n[nH]c2ccccc12,-3%,46*,-4%,10%,-3%,29*
C[C@@H]1CCCCO[C@@H](CN(C)S(=O)(=O)c2ccc(Cl)cc2)[C@@H](C)CN([C@H](C)CO)C(=O)c2cc(N(C)C)ccc2O1,/,/,/,/,-1%,/
Cc1cccc(NC(=O)c2ccc3c(c2)OCCO3)c1C,-11%,109*,1%,2%,-3%,47*
C=CCc1c(NCCO)nc(C)[nH]c1=O,1%,32,6%,16%,-5%,20*
Cc1cc(=O)[nH]c2nnc(SCc3c(F)cccc3Cl)n12,/,/,/,0%,-5%,/
Cn1c(CO)cnc1SCC(=O)c1ccc(Cl)cc1,-2%,31,-4%,-4%,-9%,18
O=C(CSc1ncc(-c2ccccc2)[nH]1)Nc1ccccc1F,3%,72*,-7%,-1%,-10%,40*
CC1(C)Cc2c(sc3nc(-c4cccs4)n(N)c(=O)c23)CO1,9%,57,-4%,4%,-8%,36*
O=C(Nc1ccc(Cl)c(Cl)c1)c1cc(S(=O)(=O)N2CCN(c3cccc(Cl)c3)CC2)ccc1F,/,/,/,6%,1%,/
COc1ccccc1C1C(C#N)=C(N)Oc2cc(C)n(Cc3ccccn3)c(=O)c21 (stereo not drawn),11%,7,?,35µM*,-9%,5
